Pol beta inh: qHTS Assay for Inhibitors of DNA Polymerase Beta | Pol beta primer extension/strand displacement, fluorescence kinetic | AID 485314, 2010 | Potency, µM (doses to about 114 µM), usual class: inhibitors | 340,000 tested, 1.3% active
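Preincubation: enzyme (10 nM) with compound, 15 min, RT. Reaction: substrate added to 50 nM final. Reads: 0 and 10 min. Analysis: normalized, Hill fit.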
WRN inhibitor: qHTS for Inhibitors of WRN Helicase. Bifunctional 3'-5' exonuclease/ATP-dependent helicase WRN (Homo sapiens), Q14191. WRN helicase unwinding, fluorescent forked duplex, kinetic. Potency, µM (highest dose often 114 µM), hits mostly inhibitors. 360,000 tested, 0.46% active; note: nearly all actives have a fitted effect of over 55% in size
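Kinetic fluorescence helicase assay: unwinding of a quenched forked DNA duplex (100 nM final) with 2 mM ATP final raises red fluorescence (525/598 nm). Compounds sat 15 min at room temperature with 20 nM WRN beforehand.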
PI5P4K alpha inh: qHTS for Inhibitors of phosphatidylinositol 5-phosphate 4-kinase (PI5P4K); Phosphatidylinositol 5-phosphate 4-kinase type-2 alpha (Homo sapiens), P48426; max response, %; AID 652105, 2013; 330,000 tested, 1.2% active; PI5P4Kalpha enzyme, ADP-Glo luminescence, 60 min; hits give low values; active = max response of -50% or lower; inconclusive = between -30% and -50%; inactive = -30% or higher; note: value at the top dose of about 77 µM
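Quantitative HTS of the MLSMR library against PI5P4Kalpha with substrate. ATP added last at 5 microM final; room temperature, 60 minutes. Remaining ATP depleted, ADP converted and read as luminescence.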
Pol eta inh: qHTS for Inhibitors of Polymerase Eta | Potency, µM (doses to about 114 µM), actives largely listed as inhibitors | AID 588591, 2011 | 390,000 tested, 1.2% active | recombinant Pol eta, fluorescent DNA replication assay
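Pol eta at 10 nM preincubated with compounds 15 min at room temperature; reaction started with fluorescent substrate (50 nM final) and read kinetically at 0 and 10 min.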
Pol kappa inh: qHTS for Inhibitors of Polymerase Kappa; purified Pol kappa, fluorescent DNA synthesis assay, 10 min; Potency, µM (highest dose often 107 µM), usual class: inhibitors; 400,000 tested, 0.53% active; AID 588579, 2011
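Kinetic fluorescence screen: compound preincubated 15 min RT with 10 nM enzyme; 50 nM substrate (final) initiates; reads at 0/10 min.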
Pol iota inh: qHTS for Inhibitors of Polymerase Iota. DNA polymerase iota (Homo sapiens), Q9UNA4. Pol iota fluorescent replication assay, 10 min. Potency, µM (top dose mostly 115 µM), most hits filed as inhibitors. 390,000 tested, 1% active
Target sequence (Q9UNA4 whole entry, looked up): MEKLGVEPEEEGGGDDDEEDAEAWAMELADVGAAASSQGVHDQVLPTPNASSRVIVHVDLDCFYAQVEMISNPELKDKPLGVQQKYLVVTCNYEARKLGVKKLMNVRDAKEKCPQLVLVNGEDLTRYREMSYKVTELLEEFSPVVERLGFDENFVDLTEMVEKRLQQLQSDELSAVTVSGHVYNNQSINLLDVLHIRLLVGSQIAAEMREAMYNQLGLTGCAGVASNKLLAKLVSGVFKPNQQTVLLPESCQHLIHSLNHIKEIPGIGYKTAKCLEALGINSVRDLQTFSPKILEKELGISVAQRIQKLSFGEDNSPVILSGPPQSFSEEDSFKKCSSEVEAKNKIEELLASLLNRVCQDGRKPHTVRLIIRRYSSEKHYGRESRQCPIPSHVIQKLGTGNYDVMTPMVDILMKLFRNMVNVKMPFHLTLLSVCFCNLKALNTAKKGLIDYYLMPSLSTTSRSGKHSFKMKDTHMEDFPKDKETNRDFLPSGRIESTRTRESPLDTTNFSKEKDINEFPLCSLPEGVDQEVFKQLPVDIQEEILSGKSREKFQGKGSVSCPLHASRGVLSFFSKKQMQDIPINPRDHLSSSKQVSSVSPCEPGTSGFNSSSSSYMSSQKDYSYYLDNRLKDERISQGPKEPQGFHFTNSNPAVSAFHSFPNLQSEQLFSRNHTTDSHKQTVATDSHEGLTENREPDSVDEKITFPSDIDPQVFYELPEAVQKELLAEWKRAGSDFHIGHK
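Fluorescent replication assay read twice, at 0 min and 10 min after adding 50 nM (final) substrate. Enzyme (10 nM) and compounds were first incubated 15 min at room temperature; enzyme-free buffer wells were negative controls.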
A number is an active result; – = inactive; ? = inconclusive; · = not tested or not shown; ! = not active in a repeat; [ ] = another dose, or the depositor's remark. An excerpt weighted towards active compounds, which were near 2.8% of everything screened. Unless noted, calls come from the whole dose curve; as a rule, active = well fitted curve in the direction sought with a large enough effect; inconclusive = small, poorly fitted or top-dose-only effect, or another doubt; inactive = no such curve, though single readings can be large; an effect the other way counts as inactive or inconclusive.

SMILES | Pol beta inh | WRN inhibitor | PI5P4K alpha inh | Pol eta inh | Pol kappa inh | Pol iota inh
Cc1ccc(N2C(=O)c3cccc4c(N)ccc(c34)C2=O)c2cccnc12 | ? | ? | – | ? | ? | 79.4µM
CC(CCC(C)C(C)(C)C)[C@@H]1CC[C@H]2C3C[C@H](OS(O)(=S)=S)[C@H]4C[C@H](OS(O)(=S)=S)[C@@H](OS(O)(=S)=S)C[C@]4(C)[C@H]3CC[C@]12C (stereo partly specified) (tested in a mixture with another compound) | · | 16µM | ? | 3.5µM | 20µM | 3.5µM
COc1ccc(Cl)cc1NC(=O)C1CCN(S(=O)(=O)c2ccc(F)cc2)CC1 | – | · | · | – | – | 89µM
COc1ccc(-c2cc(=O)c3c(O)cc(O[C@@H]4OC(COC5OC(C)C(O)C(O)[C@@H]5O)C(O)C(O)C4O)cc3o2)cc1 (stereo partly specified) | · | · | · | · | – | ·
CCOc1ccc2nc(NC3=NC(c4ccc(OC)cc4)CC(=O)N3)nc(C)c2c1 (stereo unspecified) | – | 50.1µM | · | – | – | –
Cc1ccc(-c2ccc(=O)n(CC(=O)NCCc3ccccc3)n2)cc1 | – | · | · | – | – | –
Cc1cccc(-n2c(=O)c3c(c4cc(C)ccc4n3C)n(CC(=O)NCC3CCCO3)c2=O)c1 (stereo unspecified) | – | · | · | – | – | –
O=c1cc(O)c2c(=O)n(Cc3ccccc3)c3ccccc3c2o1 | 25µM | ? | – | ? | – | ?
CN(Cc1ccccc1)S(=O)(=O)c1ccc2[nH]c(=O)ccc2c1 | 32µM | – | – | – | – | ?
CN(c1ccccc1)S(=O)(=O)c1ccc2[nH]c(=O)oc2c1 | 50µM | – | – | 32µM | – | 11µM
COc1ccc(NC(=O)C2CCCN(S(=O)(=O)c3ccc4c(c3)CCCN4C(C)=O)C2)cc1 (stereo unspecified) | – | – | – | – | – | 79µM!
CC(=O)NN1C(=O)c2ccc(Oc3ccc4c(c3)C(=O)N(NC(C)=O)C4=O)cc2C1=O | 11.2µM | · | · | · | · | ·
N/C(=N\OC(=O)c1cccc([N+](=O)[O-])c1)c1ccccn1 | – | – | – | – | – | –
CCOC(=O)COc1ccc2nsnc2c1Cl | – | – | – | – | – | –
CCCCS(=O)(=O)/C=C\C=C/S(=O)(=O)CCCC | ? | 44.7µM | – | ? | – | ?
COc1ccc(C(=O)N/N=C/c2ccc(OC(=O)c3cccs3)cc2)cc1 | – | – | – | – | – | –
CN(Cc1cnccn1)Cc1ccccc1OCC(O)CN1CCc2ccccc2C1 (stereo unspecified) | – | – | – | – | – | –
Cc1cc(C)cc(NC(=O)CSc2nc3c(cnn3-c3ccc(F)cc3)c(=O)[nH]2)c1 | – | · | · | – | – | –
CC/C(C)=N/Nc1nc(-c2cc3cccc(OC)c3oc2=O)cs1 | – | ? | -60 | 50µM | ? | 50µM
CC(C)OCC(O)CN1CCN(CCN2C(=O)c3cccc4cccc(c34)C2=O)CC1 (stereo unspecified) | ? | – | – | – | – | –
CC(C)Oc1cccc(C(=O)N/N=C/c2ccoc2)c1 | – | – | – | – | – | –
COc1ccc(OC)c(C(O)c2ncc(-c3ccc(C(F)(F)F)cc3)[nH]2)c1 (stereo unspecified) | · | – | – | · | · | ·
O=C(NC1CCCC1)c1sc(=S)n2c1[nH]c(=O)c1ccccc12 | ? | – | · | 56.2µM | – | ?
O=C(CSc1nc2ccccc2s1)NC(=O)NCc1ccco1 | 22.4µM | – | · | – | – | –
O=C(CCCn1cc([N+](=O)[O-])cn1)N1CCCCC1 | – | – | – | – | – | –
SMILES | Pol beta inh | WRN inhibitor | PI5P4K alpha inh | Pol eta inh | Pol kappa inh | Pol iota inh
COc1ccc(C(=O)Nc2ccc(OC)c([N+](=O)[O-])c2)cc1Br | 20µM | – | – | ? | – | –
NC(=O)CC[C@@H]1NC(=O)[C@H](CO)NC(=O)c2cc([N+](=O)[O-])cc(I)c2OCC[C@@H](C(N)=O)NC1=O | – | – | – | – | – | –
C=CCn1c(COc2ccccc2-c2ccccc2)nnc1SCC(=O)NC(=O)NCc1ccco1 | – | – | · | – | – | ?
O=C(Oc1ccccc1)N1CCC[C@@]2(CCN(c3ccccc3)C2)C1 | · | · | · | · | – | ·
CC(=O)NN1C(=O)c2ccc(Oc3ccc([N+](=O)[O-])cc3)cc2C1=O | – | – | · | – | – | –
N#Cc1ccc(/C=C\c2nccc3c2[nH]c2ccccc23)cc1 | 17.8µM | – | – | – | – | ?
Cc1nc(Cc2nnc(SC(C)C(=O)Nc3cccc(C#N)c3)o2)cs1 (stereo unspecified) | · | – | – | – | – | –
Cc1cccc(Nc2nnc(SCC(=O)c3ccc(O)cc3O)s2)c1 | – | – | – | – | – | –
Oc1cccc(C=NCc2ccccc2)c1O | 3.5µM | 40µM | -58 | ? | 14µM | 7.9µM
C=CCNC(=O)NC(=O)COC(=O)/C=C/c1cccc([N+](=O)[O-])c1 | – | – | -82.6 | – | – | –
CCOC(=O)CSc1nnc(CNc2cccc(Cl)c2)n1C | – | – | – | – | – | –
O=C1c2ccc(Oc3ccc([N+](=O)[O-])cc3)cc2C(=O)N1CCO | – | – | – | – | – | –
COc1ccccc1/C=C(/NC(=O)c1ccccc1)C(=O)NCCN1CCOCC1 | – | – | – | – | – | –
CC1CCc2c(sc(NC(=O)c3cccn3C)c2C(N)=O)C1 (stereo unspecified) | · | –[11.6 µM] | ? | 31.6µM | – | ?
Cn1c(SCC(=O)Nc2ccc3nc(SCC(=O)NC4CC4)sc3c2)nnc1-c1ccccc1 | – | – | – | – | – | ?
Cc1ccc(NCC(O)Cn2cnc3c2c(=O)n(C)c(=O)n3C)cc1 (stereo unspecified) | 13µM | – | – | – | – | –
O=C(N/N=C/c1cccc([N+](=O)[O-])c1)c1nc2ccccc2c(=O)[nH]1 | – | – | – | – | – | –
CCC1(c2ccccc2)SC(N)=NC1=O (stereo unspecified) | · | – | – | – | – | –
Fc1cccc2sc(Nc3nc4cc5c(cc4s3)OCO5)nc12 | – | – | ? | – | – | –
O=c1c2ccccc2nc(N/N=C/c2c(O)ccc3ccccc23)n1O | – | – | -77.8 | ? | ? | ?
CCCn1c(=O)c2ccccc2n2c(SCCNCCO)nnc12 | 0.159µM | – | – | – | – | –
COc1ccc2cc3[n+](cc2c1O)CCc1cc2c(cc1-3)OCO2 | · | 50µM | ? | · | · | ·
COC(=O)C(Cc1c[nH]c2ccccc12)NC(=O)c1cccc(S(=O)(=O)N2CCCCC2)c1 (stereo unspecified) | · | – | – | – | – | ?
N=C1CCC(=N)c2c1c(O)c1ccccc1c2O | 39.8µM | 31.6µM | -71.8 | 12.6µM | 22.4µM | 22.4µM
Cc1ccc(CNC(=O)c2ccc(-n3c(C)cc4c3CCCC4)cc2)cc1 | – | · | · | – | – | –
O=C(Cc1cccs1)NC1CC(=O)N(c2ccc(F)cc2)C1 (stereo unspecified) | – | · | · | – | – | –
Oc1ccc(-c2cn3ccccc3n2)cc1O | – | – | – | – | – | –

Compound activity deposited in PubChem by National Center for Advancing Translational Sciences (NCATS).
